# Whole data set: some 2,900 compounds, median “NF-kB SEAP reporter activity, fold change vs agonist alone” near 0.99, cut for the highest 2% near 2.6. The list comes from a sample in which the highest values are over-represented; it also holds similar structures and randomly drawn compounds.
# Legend:
# RAW-Dual [1] = test: NF-kB SEAP reporter activity, fold change vs agonist alone; cytotoxicity flag (confluency mask): not cytotoxic; higher = enhanced NF-kB activity
# In short: (§1)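 After 50 nL of library stock was delivered by pin tool to RAW-Dual macrophages (50,000 cells/well, DMEM, 384-well plates), a PRR agonist was added 1 h later and the plates were kept at 37 °C, 5% CO2. Twenty hours later, IRF was read from supernatant by QuantiLuc luminescence and NF-κB by QuantiBlue absorbance at 620 nm. Reporter activity is stated as fold change over agonist-alone wells. Wells with IncuCyte confluency under 70% of agonist controls in both mask sets were counted as cytotoxic.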
# RAW-Dual [2] = test: NF-kB SEAP reporter activity, fold change vs agonist alone; higher = enhanced NF-kB activity; conditions: library stock concentration (final ~1000-fold dilution): 10 mM
# In short: as §1
# RAW-Dual [3] = test: NF-kB SEAP reporter activity, fold change vs agonist alone; cytotoxicity flag (confluency mask): cytotoxic (confluency <70% of control); higher = enhanced NF-kB activity
# In short: as §1
# [4] = agonist: ODN 1826 (TLR9) 0.5 ug/mL
# [5] = agonist: Pam2CSK4 (TLR2/6) 0.1 ug/mL
# [6] = agonist: Pam3CSK4 (TLR2/1) 0.1 ug/mL
# [7] = cytotoxicity flag (confluency mask): not cytotoxic, agonist: Imiquimod (TLR7) […]
# [8] = cytotoxicity flag (confluency mask): not cytotoxic, agonist: MPLA (TLR4) […]
# [9] = cytotoxicity flag (confluency mask): cytotoxic (confluency <70% of control), agonist: Imiquimod (TLR7) […]
# [10] = cytotoxicity flag (confluency mask): cytotoxic (confluency <70% of control), agonist: MPLA (TLR4) […]
smiles,measurement,setting,value
C=C1CCC2C(C)(CO)C(O)CC[C@@]2(C)[C@@H]1C/C=C1/C(=O)OCC1O (stereo partly specified) (library stock concentration (final ~1000-fold dilution): 10 mM),NF-kB SEAP reporter activity,RAW-Dual [1]; agonist: LPS (TLR4) 0.1 ug/mL,0.32
same,NF-kB SEAP reporter activity,RAW-Dual [1]; [4],0.206
same,NF-kB SEAP reporter activity,RAW-Dual [1]; [5],0.0769
same,NF-kB SEAP reporter activity,RAW-Dual [1]; [6],0.161
C=C1CCC2C(C)(CO)C(O)CC[C@@]2(C)[C@@H]1C/C=C1/C(=O)OCC1O (stereo partly specified),NF-kB SEAP reporter activity,RAW-Dual [2]; [7],0.287
same,NF-kB SEAP reporter activity,RAW-Dual [2]; [8],0.305
CC(C)(C)OC(=O)NC1CCCCC/C=C\C2CC2(C(=O)NS(=O)(=O)C2CC2)NC(=O)C2CC(OC(=O)N3Cc4cccc(F)c4C3)CN2C1=O (stereo unspecified),NF-kB SEAP reporter activity,RAW-Dual [2]; [7],0.902
same,NF-kB SEAP reporter activity,RAW-Dual [2]; [8],1.01
COc1ccc2c(OC3CC4C(=O)NC5(C(=O)NS(=O)(=O)C6CC6)CC5/C=C\CCCCN(C)C(=O)C4C3)cc(-c3nc(C(C)C)cs3)nc2c1C (stereo unspecified) (library stock concentration (final ~1000-fold dilution): 10 mM),NF-kB SEAP reporter activity,RAW-Dual [1]; agonist: LPS (TLR4) 0.1 ug/mL,3.16
same,NF-kB SEAP reporter activity,RAW-Dual [1]; [4],0.926
same,NF-kB SEAP reporter activity,RAW-Dual [1]; [5],0.842
same,NF-kB SEAP reporter activity,RAW-Dual [1]; [6],0.952
COc1ccc2c(OC3CC4C(=O)NC5(C(=O)NS(=O)(=O)C6CC6)CC5/C=C\CCCCN(C)C(=O)C4C3)cc(-c3nc(C(C)C)cs3)nc2c1C (stereo unspecified),NF-kB SEAP reporter activity,RAW-Dual [2]; [8],1.03
CC(C)(C)OC(=O)NC1CCCCC/C=C\C2CC2(C(=O)NS(=O)(=O)C2CC2)NC(=O)C2CC(OC(=O)N3Cc4cccc(F)c4C3)CN2C1=O (stereo unspecified) (library stock concentration (final ~1000-fold dilution): 10 mM),NF-kB SEAP reporter activity,RAW-Dual [1]; agonist: LPS (TLR4) 0.1 ug/mL,1.01
same,NF-kB SEAP reporter activity,RAW-Dual [1]; [4],0.995
same,NF-kB SEAP reporter activity,RAW-Dual [1]; [5],0.808
same,NF-kB SEAP reporter activity,RAW-Dual [1]; [6],1.03
Cc1cnc(C(=O)NC2CCCCC/C=C\C3CC3(C(=O)NS(=O)(=O)C3CC3)NC(=O)C3CC(Oc4nc5ccccc5c5ccccc45)CN3C2=O)cn1 (stereo unspecified),NF-kB SEAP reporter activity,RAW-Dual [2]; [8],0.899
Cc1cnc(C(=O)NC2CCCCC/C=C\C3CC3(C(=O)NS(=O)(=O)C3CC3)NC(=O)C3CC(Oc4nc5ccccc5c5ccccc45)CN3C2=O)cn1 (stereo unspecified) (library stock concentration (final ~1000-fold dilution): 10 mM),NF-kB SEAP reporter activity,RAW-Dual [1]; agonist: LPS (TLR4) 0.1 ug/mL,0.973
same,NF-kB SEAP reporter activity,RAW-Dual [1]; [4],1.05
same,NF-kB SEAP reporter activity,RAW-Dual [1]; [5],0.744
same,NF-kB SEAP reporter activity,RAW-Dual [1]; [6],0.617
Cl.NCc1c[nH]c(=S)n1C1CCc2c(F)cc(F)cc2C1 (stereo unspecified) (library stock concentration (final ~1000-fold dilution): 10 mM),NF-kB SEAP reporter activity,RAW-Dual [1]; agonist: LPS (TLR4) 0.1 ug/mL,0.779
same,NF-kB SEAP reporter activity,RAW-Dual [1]; [4],0.895
same,NF-kB SEAP reporter activity,RAW-Dual [1]; [5],0.82
same,NF-kB SEAP reporter activity,RAW-Dual [1]; [6],0.904
Cl.NCc1c[nH]c(=S)n1C1CCc2c(F)cc(F)cc2C1 (stereo unspecified),NF-kB SEAP reporter activity,RAW-Dual [2]; [7],1.12
same,NF-kB SEAP reporter activity,RAW-Dual [2]; [8],0.889
COS(=O)(=O)[O-].COc1cccc2c1nc1ccccc1[n+]2C,NF-kB SEAP reporter activity,RAW-Dual [2]; [9],0.838
same,NF-kB SEAP reporter activity,RAW-Dual [2]; [10],0.899
COc1cc(NS(C)(=O)=O)ccc1Nc1c2ccccc2nc2ccccc12.Cl,NF-kB SEAP reporter activity,RAW-Dual [2]; [9],2.58
same,NF-kB SEAP reporter activity,RAW-Dual [2]; [10],2.51
COC(=O)c1sccc1S(=O)(=O)Nc1ccc(Nc2ccccc2)cc1OC,NF-kB SEAP reporter activity,RAW-Dual [2]; [7],1.07
same,NF-kB SEAP reporter activity,RAW-Dual [2]; [8],1.11
COC(=O)c1sccc1S(=O)(=O)Nc1ccc(Nc2ccccc2)cc1OC (library stock concentration (final ~1000-fold dilution): 10 mM),NF-kB SEAP reporter activity,RAW-Dual [1]; agonist: LPS (TLR4) 0.1 ug/mL,1.72
same,NF-kB SEAP reporter activity,RAW-Dual [1]; [4],0.911
same,NF-kB SEAP reporter activity,RAW-Dual [1]; [5],0.821
same,NF-kB SEAP reporter activity,RAW-Dual [1]; [6],0.872
COS(=O)(=O)[O-].COc1cccc2c1nc1ccccc1[n+]2C (library stock concentration (final ~1000-fold dilution): 10 mM),NF-kB SEAP reporter activity,RAW-Dual [3]; agonist: LPS (TLR4) 0.1 ug/mL,0.473
same,NF-kB SEAP reporter activity,RAW-Dual [3]; [4],0.781
same,NF-kB SEAP reporter activity,RAW-Dual [3]; [5],0.271
same,NF-kB SEAP reporter activity,RAW-Dual [3]; [6],0.272
COc1cc(NS(C)(=O)=O)ccc1Nc1c2ccccc2nc2ccccc12.Cl (library stock concentration (final ~1000-fold dilution): 10 mM),NF-kB SEAP reporter activity,RAW-Dual [3]; agonist: LPS (TLR4) 0.1 ug/mL,2.6
same,NF-kB SEAP reporter activity,RAW-Dual [3]; [4],0.68
same,NF-kB SEAP reporter activity,RAW-Dual [3]; [5],1.05
same,NF-kB SEAP reporter activity,RAW-Dual [3]; [6],0.776

# — the supplement of paper PMC10037445
